Measurements from the supplement of paper PMC7858590.

Each compound was assayed on human monocyte-derived macrophages (polarized) (assay: cell shape (eccentricity) Z-score vs DMSO control; higher = more elongated, M2-like morphology). Settings: 5 µM; 24 h; macrophage state: M1-polarized (IFNg + TNFa), cytokines present during treatment.
Description: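 Primary-screen hits were rescreened on polarized hMDMs with the differentiating cytokines (IL-4 + IL-13 or IFNg + TNFa) kept in the medium during treatment with compound at 5 uM for 24 h. The eccentricity Z-score vs DMSO wells is averaged over experiments.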

Compound | cell shape (Z-score)
CNc1ccc2oc(C[C@H]3O[C@@]4(CC[C@H]3C)O[C@H]([C@H](C)C(=O)c3ccc[nH]3)[C@H](C)C[C@H]4C)nc2c1C(=O)O | -11.1
CCCN(CCC)C1CCc2cccc(O)c2C1 (stereo not given) | -3.43
CCn1cc(C(=O)O)c(=O)c2cc3c(cc21)OCO3 | 3.52
O=C(O)c1nn(Cc2ccc(Cl)cc2Cl)c2ccccc12 | 4.43
C=C(C)[C@@H]1[C@H]2OC(=O)[C@@H]1[C@]1(O)C[C@H]3O[C@]34C(=O)O[C@H]2[C@]14C | 0.251
COc1cc([C@@H]2c3cc4c(c(O)c3C[C@H]3COC(=O)[C@@H]32)OCO4)cc(OC)c1OC | 3.15
COc1cc([C@@H]2c3cc4c(cc3[C@@H](O)[C@H]3COC(=O)[C@H]23)OCO4)cc(OC)c1O | 3.2
CCC(=O)CCCCC[C@@H]1NC(=O)[C@H]2CCCCN2C(=O)[C@H]([C@@H](C)CC)NC(=O)[C@H](Cc2cn(OC)c3ccccc23)NC1=O | 4.88
COc1ccc2c3c([nH]c2c1)[C@H](CC(C)C)N1C(=O)[C@H](CCC(=O)OC(C)(C)C)NC(=O)[C@@H]1C3 | 6.14
CCC1(CC)C(=O)NC(=O)NC1=O | -5.4
CC(C)[C@]12O[C@H]1[C@@H]1O[C@]13[C@]1(O[C@H]1C[C@H]1C4=C(CC[C@@]13C)C(=O)OC4)[C@@H]2O | 5.54
CCNC(=O)C[C@@H]1N=C(c2ccc(Cl)cc2)c2cc(OC)ccc2-n2c(C)nnc21 | -4.48
O=C1NC(=O)c2c1c1c3ccccc3[nH]c1c1[nH]c3ccccc3c21 | 7.76
COc1cc([C@@H]2c3cc4c(cc3[C@H](OC(C)=O)[C@H]3COC(=O)[C@H]23)OCO4)cc(OC)c1OC | 7.24
O=C1/C(=C/c2ccccc2)C[C@@]2(O)[C@H]3Cc4ccc(O)c5c4[C@@]2(CCN3CC2CC2)[C@H]1O5 | -6.15
C[C@]12CC[C@@H](O)C[C@@H]1CC[C@@H]1[C@@H]2CC[C@]2(C)[C@@H](C(=O)CO)CC[C@@H]12 | 3.05
CC(C)=CC1C(C(=O)OCc2coc(Cc3ccccc3)c2)C1(C)C (stereo not given) | 8.88
CCCCCCCCCCCCCC(=O)O[C@@H]1[C@@H](C)[C@@]2(O)[C@@H](C=C(CO)C[C@]3(O)C(=O)C(C)=C[C@@H]23)[C@@H]2C(C)(C)[C@]12OC(C)=O | -6.25
C[C@]12CCC(=O)C=C1CC[C@@H]1C2CC[C@]2(C)C(=O)CCC12 (stereo not given in full) | -0.101
Cc1sc2c(c1C)C(c1ccc(Cl)cc1)=N[C@@H](CC(=O)OC(C)(C)C)c1nnc(C)n1-2 | -7.72
CCOC(=O)c1ncn2c1C1CCCN1C(=O)c1cc(OC)ccc1-2 (stereo not given) | 1.88
COc1cc2ccc(=O)oc2c2ccoc12 | 8.59

Same assay, conditions: 5 µM; 24 h; macrophage state: M2-polarized (IL-4 + IL-13), cytokines present during treatment

Compound | cell shape (Z-score)
CCN1C[C@]2(C)CC[C@H](O)[C@@]34C2[C@H](OC)C([C@@H]13)[C@@]1(O)C[C@H](OC)[C@H]2C[C@@H]4[C@@H]1[C@H]2O | -1.79
COc1ccc2c(c1)[nH]c1c(C)nccc12 | -11
CC(=O)O[C@@H]1CC2C(C)(C)C(=O)C=C[C@]2(C)C2CC[C@]3(C)C(=CC(=O)O[C@H]3c3ccoc3)[C@@]21C (stereo not given in full) | -9.39
CC(C)=CCC[C@]1(C)C=Cc2c(O)c3c(c(CC=C(C)C)c2O1)O[C@]12C(=C[C@@H]4C[C@H]1C(C)(C)O[C@@]2(C/C=C(/C)C(=O)O)C4=O)C3=O | -10
c1ccc2c(c1)[I+]c1ccccc1-2 | -19
C[C@H]1O[C@@H](O[C@H]2CC[C@]3(CO)C4CC[C@]5(C)[C@@H](C6=CC(=O)OC6)CC[C@]5(O)[C@@H]4CC[C@H]3C2)[C@H](O)[C@H](O)[C@@H]1O[C@@H]1O[C@H](CO)[C@@H](O)[C@H](O)[C@H]1O (stereo not given in full) | -17.5
COc1cc(Br)c(OC)c2c1C(CN)C2 (stereo not given) | 7.42
CC(=O)O[C@H]1C(=O)[C@@]2(C)[C@H]([C@H](OC(=O)c3ccccc3)[C@]3(O)C[C@H](O)C(C)=C1C3(C)C)[C@]1(OC(C)=O)CO[C@@H]1C[C@@H]2O | -9.61
Cc1c(C(=O)c2cccc3ccccc23)c2cccc3c2n1[C@H](CN1CCOCC1)CO3 | -6.47
C=C1[C@@H](C)[C@H]2[C@H](Cc3ccccc3)NC(=O)[C@]23OC(=O)/C=C/[C@H](O)CCC[C@@H](C)C/C=C/[C@H]3[C@@H]1O | -29.4
O=c1[nH]c2ccccc2n1C1CCN(CCCC(c2ccc(F)cc2)c2ccc(F)cc2)CC1 | -5.52
CC1=CC(=O)c2c(O)cccc2C1=O | 3.72
CCCC[C@@H](C)[C@@H](OC(=O)C[C@@H](CC(=O)O)C(=O)O)[C@H](C[C@@H](C)C[C@H](O)CCCC[C@@H](O)C[C@H](O)[C@H](C)N)OC(=O)C[C@@H](CC(=O)O)C(=O)O | 2.12
CC(=O)O[C@H]1CC[C@@]2(C)[C@H](CC[C@@H]3[C@@H]2CC[C@]2(C)[C@@H](C4=CC(=O)OC4)[C@@H](OC(C)=O)C[C@]32O)C1 | -23.5
C(=C\c1ccccc1)/CN1CCN(CCOC(c2ccccc2)c2ccccc2)CC1 | 3.27
C[C@@]12C(=O)OC(=O)[C@]1(C)[C@H]1CC[C@@H]2O1 | -39.6
Fc1ccc(C(OCCN2CCN(C/C=C/c3ccccc3)CC2)c2ccc(F)cc2)cc1 | -8.38
CN1C(=O)COc2c(C(=O)NC3CN4CCC3CC4)cc(Cl)cc21 (stereo not given) | -3.99
